# Source: PubChem
# GalR3 antagonist: human GalR3 antagonism; O60755; HEK293 GalR3-CNG cAMP membrane potential fluorescence; galR3 body fused to GalR1 C-terminus; inhibition, % at 3 µM; hit rate 0.44% among 360,000;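 active means inhibition above the screen-wide average plus 3 SD, cut at about 13% in these data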;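 further: forskolin and galanin both at EC90 stimulate the cells; cAMP rise reported by CNG channel membrane potential dye signal; 0% = forskolin plus galanin with DMSO and 100% = forskolin alone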
# NCOA1 inh: inhibits human SRC1 coactivator | HEK293 GAL4-SRC1 luciferase reporter, luminescence | inhibition, % at 3.6 µM | AID 588354 | hit rate 0.12% among 360,000;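 active means inhibition above the campaign mean plus 3 SD, with each screening campaign given its own cutoff, cut at about 60% in these data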;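 further: 0% = DMSO treated cells and 100% = gossypol at 36 µM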
# SRC2 inh: inhibits human steroid receptor coactivator 2; AID 651957; inhibition, % at 9 µM; Q15596; HEK293 GAL4-SRC2 luciferase reporter, luminescence; hit rate 0.17% among 370,000;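 active means inhibition above the mean inhibition of all tested compounds plus 3 SD, set per campaign, cut at about 52% in these data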;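 further: 0% = DMSO treated cells and 100% = cells given Gossypol at 36 µM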
# SRC3 inh: inhibitors of human steroid receptor coactivator 3 (SRC3). HEK293 GAL4-SRC3 luciferase reporter, luminescence. inhibition, % at 3.6 µM. hit rate 0.17% among 360,000. AID 588352;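 active means inhibition above a per-campaign cutoff, the mean of all compounds plus 3 SD, cut at about 60% in these data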;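 further: 0% = DMSO-treated cells and 100% = gossypol-treated cells at 36 µM; higher means less SRC3-driven luciferase light from the GAL4 reporter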
# LRH-1 inv ag: NR5A2 inverse agonism in reporter assay; AID 602396; inhibition, % at 3.6 µM; hit rate 0.13% among 360,000; HEK293T StAR-luciferase reporter, LRH-1 transfected, 24 h;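 active means inhibition above the mean inhibition of all tested compounds plus 3 SD, cut at about 73% in these data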;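 further: 0% = DMSO wells and 100% = reporter-only cells lacking LRH-1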
# COUP-TFII inh: inhibitors of human COUP-TFII (NR2F2); AID 686940; hit rate 0.7% among 370,000; HEK293T NGFI-A luciferase reporter, luminescence; inhibition, % at 8.6 µM;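 active means inhibition above a per-plate cutoff, mean inhibition of test wells between control levels plus 3 SD, cut at about 38% in these data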;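 further: cells cotransfected with COUP-TFII expression vector driving the NGFI-A reporter; 0% = median of COUP-TF2 test wells and 100% = reporter-only cells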
# Target sequence (P24468 whole entry, looked up): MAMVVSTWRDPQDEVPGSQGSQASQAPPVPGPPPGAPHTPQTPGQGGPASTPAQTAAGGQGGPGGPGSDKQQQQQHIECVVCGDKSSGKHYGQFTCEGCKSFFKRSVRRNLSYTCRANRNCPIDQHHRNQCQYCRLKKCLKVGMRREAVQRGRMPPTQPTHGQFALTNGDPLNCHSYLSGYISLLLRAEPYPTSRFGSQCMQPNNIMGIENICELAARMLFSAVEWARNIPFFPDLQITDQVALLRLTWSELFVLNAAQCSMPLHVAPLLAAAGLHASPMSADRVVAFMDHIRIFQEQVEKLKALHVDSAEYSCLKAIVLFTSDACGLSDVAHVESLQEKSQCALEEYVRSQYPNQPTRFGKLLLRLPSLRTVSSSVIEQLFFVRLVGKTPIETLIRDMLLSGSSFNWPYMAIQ
# Gal4-VP16 ctr: inhibits VP16 reporter, flagging COUP-TFII antagonist hits. HEK293 Gal4-VP16 luciferase reporter, luminescence. hit rate 25% among 2,500. inhibition, % at 8.5 µM. AID 687007. shares compounds with COUP-TFII inh; in the data active means inhibition above about 13%
# COUP-TFII conf: COUP-TFII (NR2F2) inhibition, confirmation assay. shares compounds with COUP-TFII inh. HEK293 NGFI-A luciferase reporter, luminescence. inhibition, % at 8.5 µM. hit rate 45% among 2,500. AID 687008;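 active means mean inhibition over three repeats above a set limit taken from the earlier primary screen, cut at about 38% in these data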;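 further: 100% = cells given the luciferase reporter alone without the COUP-TF2 vector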
# Starred values were filed as active, the others as inactive; . = not tested or not shown. This is a sample that favours compounds with a hit; in the whole collection about 1.1% have one here.
SMILES,GalR3 antagonist,NCOA1 inh,SRC2 inh,SRC3 inh,LRH-1 inv ag,COUP-TFII inh,Gal4-VP16 ctr,COUP-TFII conf
CCN(C(=O)CSc1nnc(-c2ccccc2F)n1N)c1c(N)n(Cc2ccccc2)c(=O)[nH]c1=O,-4,-6,9,9,-13,-3,.,.
N#Cc1cc2ccccc2nc1SCC(=O)Nc1ccc(S(=O)(=O)N2CCCC2)cc1,4,-20,14,24,-2,39*,-8,2
Cc1ccc(C(=O)Nc2ccncc2)cc1S(=O)(=O)N1CCCCC1,-8,10,28,14,28,47*,-3,3
CCc1ccc(S(=O)(=O)Nc2cc3c(cc2C)n(C)c(=O)n3C)cc1,-5,-4,10,16,37,41*,11,26
COCCC(=O)N1CCc2ccc(NC(=O)c3ccc(C(F)(F)F)cc3)cc2C1,-2,13,-11,6,7,38*,-20,0
N#CC1(NC(=O)COC(=O)c2ncc(Cl)c(Cl)c2Cl)CCCCC1,-1,0,-20,-3,19,15,.,.
O=C(O)c1cc(Cl)c(Cl)cc1C(=O)N1CCOCC1,-3,-1,11,14,6,-6,.,.
S=C(NCc1ccc(Cl)cc1)Nc1ccncc1,6,5,21,12,49,58*,17*,44*
Cc1cccc(-c2cccc(NC(=O)C3CCCN(C(=O)c4csc(C)n4)C3)c2)c1 (stereo not drawn),-9,19,7,7,25,42*,-35,18
CCS(=O)(=O)c1ccc(O)c(NC(=O)CCCC(=O)O)c1,-4,-3,-5,14,10,0,.,.
O=C(Nc1ccccc1)c1nsnc1C(=O)Nc1ccccc1,-5,-33,-1,12,-15,5,.,.
O=C(Cc1ccccc1)NCC(=O)N/N=C/c1ccc(Cl)cc1,-7,-6,0,1,-2,-4,.,.
CN1Cc2sc(NC(=S)NC(=O)c3ccccc3)c(C#N)c2CC1(C)C,2,.,43,.,.,40*,7,69*
CCOC(=O)C1CCN(CC(=O)Nc2c(C(=O)OC)[nH]c3ccc(Cl)cc23)CC1,-5,2,11,22,21,41*,4,32
Cc1ccc(-c2nnc(SCC(=O)Nc3ccccc3F)o2)cc1,4,33,62*,9,32,64*,24*,40*
CC(C)Oc1ccc(/C=C(\C#N)C(=O)NC2CC2)cc1,-4,-38,-81,-48,-21,82*,-95,-37
